Reference: PubChem BioAssay
Values without a mark were called inactive. How the calls were made is not given here.

tested on: Aerobactin synthetase IucA (Klebsiella pneumoniae, hypervirulent); assay: biochemical IucA inhibition screen of LOPAC library by absorbance (AID 1346212); details: IucA enzyme assay, absorbance (OD) readout; stronger effect = lower value;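 tested at 8 µM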;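 further: 100% = no compound wells and 0% = no enzyme wells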

Q: How did the remaining activity turn out when `Nc1nnc(-c2cccc(Cl)c2Cl)c(N)n1` was run?
A: 114%

Q: For `Cc1nc(N=Nc2ccc(S(=O)(=O)O)cc2S(=O)(=O)O)c(COP(=O)(O)O)c(C=O)c1O`, which remaining activity is on record?
A: 106%

Q: For `COc1ccccc1N1CCN(CCN2C(=O)CC3(CCCC3)CC2=O)CC1`, which remaining activity is on record?
A: 117%

Q: `O=c1onc2cnc3ccccc3n12` was tested. Which remaining activity did it give?
A: 112%

Q: Which remaining activity does the source give for `CN[C@H](CC(C)C)C(=O)N[C@H]1C(=O)N[C@@H](CC(N)=O)C(=O)N[C@H]2C(=O)N[C@H]3C(=O)N[C@H](C(=O)N[C@H](C(=O)O)c4cc(O)cc(O)c4-c4cc3ccc4O)[C@H](O)c3ccc(c(Cl)c3)Oc3cc2cc(c3O[C@@H]2O[C@H](CO)[C@@H](O)[C@H](O)[C@H]2O[C@H]2C[C@](C)(N)[C@H](O)[C@H](C)O2)Oc2ccc(cc2Cl)[C@H]1O` here?
A: 98.6%

Q: With `COC(=O)c1c(-c2cc(OC)c(OC)c(OC)c2)c2ccnc(OCc3ncccn3)c2c(=O)n1Cc1ccnc(C)c1` as the compound, how does the remaining activity read?
A: 101%

Q: How did the remaining activity turn out when `O=c1[nH]c2ccccc2n1CCCN1CCN(C(c2ccccc2)c2ccccc2)CC1` was run?
A: 116%

Q: Which remaining activity does the source give for `N#C/C(=C\c1ccc(O)c(O)c1)C(=O)N1CCc2ccccc21` here?
A: 107%

Q: How did the remaining activity turn out when `Nc1c(S(=O)(=O)O)cc(Nc2ccc(Nc3nc(Cl)nc(Nc4cccc(S(=O)(=O)O)c4)n3)c(S(=O)(=O)O)c2)c2c1C(=O)c1ccccc1C2=O` was run?
A: 100%

Q: `Oc1cc2c(cc1O)CN(C(=S)NCCc1ccc(Cl)cc1)CCC2` was tested. Which remaining activity did it give?
A: 97.8%

Q: With `CCN(c1nc(N)c(C(=O)N=C(N)N)nc1Cl)C(C)C` as the compound, how does the remaining activity read?
A: 109%

Q: For `CN(CC[C@@H](Oc1ccc(C(F)(F)F)cc1)c1ccccc1)CC(=O)O`, which remaining activity is on record?
A: 118%

Q: Which remaining activity does the source give for `COc1cccc(C(=O)NCCN2CCN(c3ccc(Cl)cc3)CC2)c1` here?
A: 124%

Q: How did the remaining activity turn out when `CC[N+](CC)(CC)CCOc1ccc(/C=C/c2ccccc2)cc1` was run?
A: 118%

Q: Which remaining activity does the source give for `C=C/C(C)=C/[C@@]1(C)SC(=O)C(C)=C1O` here?
A: 123%

Q: Which remaining activity does the source give for `Nc1ccn([C@@H]2O[C@H](CO)[C@@H](O)[C@@H]2O)c(=O)n1` here?
A: 119%

Q: How did the remaining activity turn out when `Cc1cccc(C(=O)NCN2CCN(c3ccccc3C#N)CC2)c1` was run?
A: 123%

Q: Which remaining activity does the source give for `CC(C)C[C@H](NP(=O)(O)O[C@@H]1O[C@@H](C)[C@H](O)[C@@H](O)[C@H]1O)C(=O)N[C@@H](Cc1c[nH]c2ccccc12)C(=O)O` here?
A: 89.8%

Q: Which remaining activity does the source give for `C[C@]12CC[C@@H]3c4ccc(O)cc4CC[C@H]3[C@@H]1CCC2=O` here?
A: 103%

Q: For `c1cnc(N2CCN(Cc3ccc4c(c3)OCO4)CC2)nc1`, which remaining activity is on record?
A: 102%

Q: Which remaining activity does the source give for `Nc1nc2c(nc(Br)n2C2OC3COP(=O)(O)O[C@@H]3C2O)c(=O)[nH]1` (stereo not given in full) here?
A: 111%

Q: For `CN1[C@@H]2CC(OC(=O)[C@H](CO)c3ccccc3)C[C@H]1[C@@H]1O[C@@H]12` (stereo not given in full), which remaining activity is on record?
A: 105%

Q: With `OC[C@H]1O[C@@H](n2cnc3c(N[C@H]4CCC[C@@H]4O)ncnc32)[C@H](O)[C@@H]1O` as the compound, how does the remaining activity read?
A: 123%

Q: With `CC(C)CN(C)c1nc(N)c(C(=O)N=C(N)N)nc1Cl` as the compound, how does the remaining activity read?
A: 114%

Q: How did the remaining activity turn out when `C[N+](C)(C)CCCCCNCC12CC3CC(CC(C3)C1)C2` was run?
A: 120%

Q: For `CC(=O)NNC(=O)N1Cc2ccccc2Oc2ccc(Cl)cc21`, which remaining activity is on record?
A: 105%

Q: `CCCNC[C@H](O)COc1ccccc1C(=O)CCc1ccccc1` was tested. Which remaining activity did it give?
A: 91.3%

Q: `Nc1ccc(-c2nc3ccc(-c4nc5ccc(N)cc5[nH]4)cc3[nH]2)cc1` was tested. Which remaining activity did it give?
A: 114%

Q: With `O=C(O)c1cc([N+](=O)[O-])ccc1NCCCc1ccccc1` as the compound, how does the remaining activity read?
A: 118%

Q: How did the remaining activity turn out when `COc1cc(/C=C(\C#N)C(=O)c2ccc(O)c(O)c2)cc(I)c1O` was run?
A: 85.4%

Q: `CCCCCCCCCCCCCCCCCC(=O)OC(CC(=O)O)C[N+](C)(C)C` (stereo not given) was tested. Which remaining activity did it give?
A: 96.1%

Q: With `CN(C)c1cc2c(Nc3ccc4c(cnn4Cc4ccccc4)c3)ncnc2cn1` as the compound, how does the remaining activity read?
A: 115%

Q: For `OC[C@H]1O[C@@H](n2cnc3c(Nc4ccccc4)ncnc32)[C@H](O)[C@@H]1O`, which remaining activity is on record?
A: 89.3%

Q: `NC(=O)c1ncn([C@@H]2O[C@H](CO)[C@@H](O)[C@H]2O)c1O` was tested. Which remaining activity did it give?
A: 122%

Q: Which remaining activity does the source give for `Cn1c(=O)c2c(nc(/C=C/c3cccc(Cl)c3)n2C)n(C)c1=O` here?
A: 88.1%

Q: `O=C(N[C@@H](Cc1ccccc1)C(=O)CCl)OCc1ccccc1` was tested. Which remaining activity did it give?
A: 111%

Q: With `N[C@@H](CCCC(=O)O)C(=O)O` as the compound, how does the remaining activity read?
A: 110%

Q: For `Cc1ccc(OC[C@H](O)[C@H](C)NC(C)C)c2c1CCC2`, which remaining activity is on record?
A: 101%

Q: Which remaining activity does the source give for `CC(N)=NCc1cccc(CN)c1` here?
A: 103%

Q: With `COC(=O)C1=C(C)NC(C)=C(C(=O)OC(C)(C)CN(C)CCC(c2ccccc2)c2ccccc2)C1c1cccc([N+](=O)[O-])c1` (stereo not given) as the compound, how does the remaining activity read?
A: 109%
